Measured values published in PubChem BioAssay (NCI).
Compounds without any hit were thinned out: in the full panel of roughly 79,000, 15% have a hit. Activity calls are given as the source filed them. Rule as the data show it: active = growth inhibition above about 70%; inactive = the rest.

How the values were obtained:
[1] = NCI Yeast Anticancer Drug Screen. Data for the rad52 strain (AID 147);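 also: 0% = growth of vehicle-treated control cultures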; conditions: S. cerevisiae rad52 mutant growth inhibition, active compounds read high
In short: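 Here a repair-compromised yeast strain receives each compound; its growth is then quantified and normalised to vehicle-only controls.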

[2] = NCI Yeast Anticancer Drug Screen. Data for the wt1 strain (AID 149);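 also: 0% = growth of vehicle-treated wt1 cultures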; conditions: S. cerevisiae wt1 strain (SPY 50644) growth inhibition, active compounds read high
In short: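 The wt1 strain was treated with compounds, and growth was compared with vehicle-treated cultures to give inhibition.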

[3] = NCI Yeast Anticancer Drug Screen. Data for the rad50EPP+ strain (AID 151);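 also: 0% = growth of vehicle-treated control cultures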; conditions: S. cerevisiae rad50 mutant strain, active compounds read high
In short: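 Read-out is yeast growth inhibition relative to vehicle; cells used were the rad50EPP+ strain.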

[4] = NCI Yeast Anticancer Drug Screen. Data for the mgt1 strain (AID 153); conditions: S. cerevisiae mgt1 mutant growth inhibition, active compounds read high
In short: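 Measured: inhibition of mgt1 yeast growth by compound, normalized to vehicle-treated cultures.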

[5] = NCI Yeast Anticancer Drug Screen. Data for the rad50 strain (AID 155);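 also: 0% = growth of vehicle-only cultures of the same strain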; conditions: S. cerevisiae rad50 strain growth inhibition, active compounds read high
In short: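 Cells are treated with compound, grown, and their growth is then scored against vehicle-only cultures of the same repair-deficient yeast strain.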

[6] = NCI Yeast Anticancer Drug Screen. Data for the mec2-1 strain (AID 157); conditions: S. cerevisiae mec2-1 strain, active compounds read high
In short: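 Using mec2-1 yeast: add compound, measure growth, express inhibition versus vehicle-treated cultures.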

[7] = NCI Yeast Anticancer Drug Screen. Data for the rad14 strain (AID 159);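 also: 0% = growth of vehicle-treated control cultures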; conditions: S. cerevisiae rad14 strain growth inhibition, active compounds read high
In short: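 Readout: yeast growth inhibition, referenced to vehicle-only cultures. Strain bears a defined alteration in DNA damage repair.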

[8] = NCI Yeast Anticancer Drug Screen. Data for the sgs1 mgt1 strain (AID 161);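 also: 0% = growth of cultures given vehicle only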; conditions: S. cerevisiae sgs1 mgt1 strain, active compounds read high
In short: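 Yeast cells carrying a defined DNA-repair defect were exposed to test compounds. Growth inhibition was measured relative to vehicle-treated controls.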

[9] = NCI Yeast Anticancer Drug Screen. Data for the CLN2oe strain (AID 163);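 also: 0% = growth of vehicle-only control cultures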; conditions: S. cerevisiae CLN2oe strain, active compounds read high
In short: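 Whole-cell yeast growth assay. A strain engineered for altered cell-cycle control received compound, and inhibition relative to vehicle-treated cultures was recorded.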

[10] = NCI Yeast Anticancer Drug Screen. Data for the cln2 rad14 strain (AID 165);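 also: 0% = growth equal to vehicle treated cultures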; conditions: S. cerevisiae cln2 rad14 strain, active compounds read high
In short: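 Yeast strain cln2 rad14, bearing defects in cell cycle control and DNA repair, serves as the test system; values reflect growth inhibition compared with vehicle.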

[11] = NCI Yeast Anticancer Drug Screen. Data for the bub3 strain (AID 167); conditions: S. cerevisiae bub3 mutant strain, active compounds read high
In short: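 Part of a panel of yeast mutants defective in DNA damage repair or cell cycle regulation. Each strain is grown with compound, and inhibition is calculated relative to solvent-treated cultures.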

[12] = NCI Yeast Anticancer Drug Screen. Data for the mlh1 strain (AID 171);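 also: 0% = growth of vehicle-treated control cultures of the same strain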; conditions: S. cerevisiae mlh1 strain growth inhibition, active compounds read high
In short: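 A yeast strain with a defined genetic lesion serves as the test organism. Cultures receive compound or vehicle, and growth is measured.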

[13] = NCI Yeast Anticancer Drug Screen. Data for the sgs1 strain (AID 173);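 also: 0% = growth of vehicle-only control cultures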; conditions: S. cerevisiae sgs1 mutant, active compounds read high
In short: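 A genetically defined yeast mutant is incubated with the test compound, and its growth is compared to that of the same strain given vehicle.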

[14] = NCI Yeast Anticancer Drug Screen. Data for the mlh1 rad18 strain (AID 175); conditions: S. cerevisiae mlh1 rad18 strain growth inhibition, active compounds read high
In short: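 Steps: expose repair-defective yeast to compound; measure growth; express inhibition against vehicle-treated controls.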

[15] = NCI Yeast Anticancer Drug Screen. Data for the rad18 strain (AID 177); conditions: S. cerevisiae rad18 mutant growth inhibition, active compounds read high
In short: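 Measured value is growth inhibition of a yeast strain bearing a DNA repair alteration, referenced to vehicle-treated cells.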

[16] = at 5.0 µM (retest, dose inferred, filed as 0.5)
[17] = at 50.0 µM (retest, dose inferred, filed as 5.0)

Measured: growth inhibition

COC1C(O)C(C)OC(OC2C(Oc3cccc4c(O)c5c(=O)oc6ccc(C)c7c(=O)oc(c34)c5c67)OC(C)C(O)C2O)C1O (stereo not drawn)
active: [1]; at 11.0 µM 85% | [1]; at 33.0 µM 87% | [1]; at 100.0 µM 89% | [5]; at 3.7 µM 78% | [5]; at 11.0 µM 83% | [5]; at 33.0 µM 84% | [5]; at 50.0 µM 88% | [5]; at 100.0 µM 84%
inactive: [1]; at 1.2 µM 41% | [1]; at 3.7 µM 67% | [2]; at 1.2 µM 6% | [2]; at 3.7 µM 2% | [2]; at 11.0 µM 8% | [2]; at 33.0 µM 17% | [2]; at 100.0 µM 12% | [3]; at 1.2 µM 7% | [3]; at 3.7 µM 22% | [3]; at 11.0 µM 31% | [3]; at 33.0 µM 39% | [3]; at 100.0 µM 35% | [4]; at 1.2 µM -4% | [4]; at 3.7 µM 7% | [4]; at 11.0 µM -4% | [4]; at 33.0 µM 25% | [4]; at 100.0 µM 18% | [5]; at 1.2 µM 57% | [5]; [16] 29% | [5]; [17] 68% | [6]; at 1.2 µM 1% | [6]; at 3.7 µM 4% | [6]; [16] 25% | [6]; at 11.0 µM 9% | [6]; at 33.0 µM 18% | [6]; [17] 15% | [6]; at 50.0 µM 33.8% | [6]; at 100.0 µM 34% | [7]; at 1.2 µM 5% | [7]; at 3.7 µM 9% | [7]; at 11.0 µM 20% | [7]; at 33.0 µM 30% | [7]; at 100.0 µM 32% | [8]; [16] 28% | [8]; [17] -2% | [8]; at 50.0 µM 3.65% | [9]; at 1.2 µM 1% | [9]; at 3.7 µM 1% | [9]; at 11.0 µM 9% | [9]; at 33.0 µM 2% | [9]; at 100.0 µM 17% | [10]; [16] 19% | [10]; [17] 5% | [10]; at 50.0 µM -3.1% | [11]; at 1.2 µM -5% | [11]; at 3.7 µM -3% | [11]; [16] 23% | [11]; at 11.0 µM -1% | [11]; at 33.0 µM -2% | [11]; [17] -5% | [11]; at 50.0 µM 57.7% | [11]; at 100.0 µM 14% | [12]; at 1.2 µM 0% | [12]; at 3.7 µM 6% | [12]; at 11.0 µM 9% | [12]; at 33.0 µM 17% | [12]; at 100.0 µM 30% | [13]; at 1.2 µM 1% | [13]; at 3.7 µM 4% | [13]; at 11.0 µM 15% | [13]; at 33.0 µM 20% | [13]; at 100.0 µM 22% | [14]; [16] -2% | [14]; [17] -4% | [14]; at 50.0 µM 46.2% | [15]; at 1.2 µM 6% | [15]; at 3.7 µM 3% | [15]; at 11.0 µM 17% | [15]; at 33.0 µM 21% | [15]; at 100.0 µM 16%

CC1CCC2(NC1)OC1CC3C4CCC5CC(OC6OC(CO)C(OC7OC(CO)C(O)C(OC8OCC(O)C(O)C8O)C7OC7OC(CO)C(O)C(O)C7O)C(O)C6O)CCC5(C)C4CCC3(C)C1C2C (stereo not drawn)
active: [1]; at 100.0 µM 76% | [5]; [17] 98%
inactive: [1]; at 1.2 µM 30% | [1]; at 3.7 µM 8% | [1]; at 11.0 µM 12% | [1]; at 33.0 µM 0% | [2]; at 1.2 µM -6% | [2]; at 3.7 µM -15% | [2]; at 11.0 µM -18% | [2]; at 33.0 µM -17% | [2]; at 100.0 µM 40% | [3]; at 1.2 µM 21% | [3]; at 3.7 µM 3% | [3]; at 11.0 µM 8% | [3]; at 33.0 µM 13% | [3]; at 100.0 µM 27% | [4]; at 1.2 µM -2% | [4]; at 3.7 µM -10% | [4]; at 11.0 µM -11% | [4]; at 33.0 µM -11% | [4]; at 100.0 µM 44% | [5]; at 1.2 µM -2% | [5]; at 3.7 µM -16% | [5]; [16] 1% | [5]; at 11.0 µM -14% | [5]; at 33.0 µM -6% | [5]; at 50.0 µM 28.9% | [5]; at 100.0 µM 62% | [6]; at 1.2 µM 13% | [6]; at 3.7 µM -14%
